Inconclusive results are not listed. Active and inactive are the calls of the source. Unless noted, calls come from the whole dose curve; as a rule, active = well fitted curve in the direction sought with a large enough effect; inconclusive = small, poorly fitted or top-dose-only effect, or another doubt; inactive = no such curve, though single readings can be large; an effect the other way counts as inactive or inconclusive.

The values that follow come from PubChem BioAssay (NCATS).

Assay [1] in a line: AP1 Signaling Pathway (AID 357; active = well fitted curve in either direction with a large enough effect, not every such curve was filed as active;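 note: ME-180 reporter cells stimulated with EGF at its EC50 level; % is set by controls: 0 for no effect and ±100 for the full control effect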). The following applies: ME-180 AP-1-bla reporter, EGF-induced, beta-lactamase ratio, 5 h; at 7.69 µM (top of the series) unless noted. Put shortly:
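Beta-lactamase reporter under AP-1 response element, ME-180 background. Stimulus: EC50 EGF. Compound exposure 5 h, 37 °C. Detection: CCF4, 2.5 h RT, 460/530 nm. Values: AC50 from titration.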

In assay [2] the target is Cytochrome P450 1A2 (Homo sapiens) (UniProt P05177). The assay can be described thus: p450-cyp1a2 (AID 410; calls by dose curve; note: potency is the fitted concentration of half-maximal effect;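 for activity change, negative = inhibition: -100% = full effect of reference inhibitor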). The gist of the method:
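Luminescent demethylation readout: Luciferin-ME (100uM, equal to Km) turned over by 20nM CYP1A2 for 60 min at room temperature after NADPH regeneration addition, following 10 min compound preincubation. Normalization used 57 uM furafylline as full inhibition.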

Assay [3] in a line: NFAT Signaling Pathway (AID 444; active = well fitted curve in either direction with a large enough effect, not every such curve was filed as active;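 note: carbachol stimulus at about its EC50 of 1 µM final; % is set by controls: 0 for no effect and ±100 for the full control effect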). The following applies: Jurkat NFAT-bla M1, carbachol, beta-lactamase ratio, 5 h; at 7.69 µM (top of the series) unless noted. The gist of the method: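 Jurkat cells carrying an NFAT-driven β-lactamase reporter and co-transfected muscarinic M1 receptor were treated with compound plus carbachol (1 uM final, an EC50 level) for 5 h at 37 °C. CCF4 loading followed for 1 h at RT; 460/530 nm ratio gave %activity.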

Assay [4] is described as follows: Stat Signaling Pathway (AID 446; active = well fitted curve in either direction with a large enough effect, not every such curve was filed as active;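 note: ME-180 cervical cancer cells given 40 pM IL-6 alongside compound; SIE-controlled beta-lactamase reporter measured as 460/530 nm FRET emission ratio; % is set by controls: 0 for no effect and ±100 for the full control effect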). To be noted: ME-180 SIE beta-lactamase reporter, IL-6 stimulated, 5 h; at 7.69 µM (top of the series) unless noted. Put shortly: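 Normalization used AC90 stimulation (300 pM IL-6) and AC90 inhibition (125 nM pan-JAK inhibitor at 40 pM IL-6). The underlying signal is SIE-driven beta-lactamase in ME-180 cells after 5 h IL-6 exposure with compound.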

Assay [5] has as its target Glucocorticoid receptor (Homo sapiens) (UniProt P04150). Description: GR-GFP Redistribution (AID 450;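 active = compounds whose dose series gives a full or clear partial fitted curve of increased nuclear translocation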; note: potency is the fitted concentration of half-maximal effect). To be noted: U2OS GR-GFP nuclear translocation, laser cytometry, 2 h.
Assay [6] shares this target. Description: GR-EFC Redistribution (AID 451; calls by dose curve; note: potency is the fitted concentration of half-maximal effect). The following applies: CHO-K1 GR-EFC translocation, beta-gal luminescence, 2 h. Put shortly: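 CHO-K1 cells stably expressing nuclear-localized β-gal enzyme acceptor and GR fused C-terminally to the enzyme donor fragment; ligand-driven nuclear translocation restores β-gal by complementation. Compounds titrated up to 46 uM final, 2 h at 37 °C; luminescence read.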

In assay [7] the target is Mitogen-activated protein kinase 10 (Mus musculus) (UniProt Q61831). The assay can be described thus: JNK3 AlphaScreen Assay (AID 530; active = well fitted curve in either direction with a large enough effect, not every such curve was filed as active;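 note: kinase came from lysate of stimulated human HepG2 cells; signal reports phosphorylation of biotinylated GST-cJun 1-79 at Ser73 with 10 µM ATP; % is set by controls: 0 for no effect and ±100 for the full control effect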). Put shortly: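 Phosphorylation of biotinylated GST-cJun(1-79) at Ser73 is measured by AlphaScreen proximity luminescence. Enzyme is JNK3 in HepG2 lysates activated with interleukin-1beta and tumor necrosis factor alpha; ATP is 10 uM final.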

The target in assay [8] is 3',5'-cyclic-AMP phosphodiesterase 4B (Homo sapiens) (UniProt Q07343). Description: qHTS Assay for Inhibitors of PDE-IV (AID 607; active = well fitted activation curve with a large enough effect in the main read-out, with a control signal flat, not every such curve was filed as active; note: % of control where 0% means no effect). The gist of the method:
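HEK293 ACTOne cells with CNG channel (1000/well), endogenous PDE4; membrane potential dye, compounds up to 22.9 uM final. Fluorescence Ex 535/Em 590; RO 20-1724 (100 uM final) as reference.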
For orientation: qHTS replaces the single test concentration by a dilution series.

Assay [9] concerns the target Cytochrome P450 3A4 (Homo sapiens) (UniProt P08684). Description: qHTS Assay for Inhibitors and Substrates of Cytochrome P450 3A4 (AID 884). Note: potency is the fitted concentration of half-maximal effect; nearly all actives have a fitted effect of over 50% in size. Put shortly: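 Luminescent readout of luciferin produced by CYP3A4 (20 nM) dealkylation of Luciferin-PPXE, 25 uM (its KM). NADPH-driven reaction ran 60 min at RT after 10 min compound preincubation; data scaled to 57 uM ketoconazole as 100% inhibition.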

For assay [10] the target is unchanged. Description: qHTS Assay for Activators of Cytochrome P450 3A4 (AID 885). Note: nearly all actives have a fitted effect of over 65% in size. The gist of the method:
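Human CYP3A4 dealkylates Luciferin-PPXE to luciferin, which luciferase detection converts to light. Substrate was at its KM (25uM), buffer 200mM KPO4, reaction 60 min at RT.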

A short description of assay [11]: Confirmation and Secondary Assay for Modulators of Hemoglobin Beta Chain Splicing at IVS2 654 locus (AID 910).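 Note: per-well total GFP intensity by laser scanning cytometry after 2-day treatment; % of control where 0% means no effect.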 The gist of the method:
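HeLa cells stably carrying EGFP interrupted by mutant beta-globin IVS2-654 intron (CMV-driven) were treated with compound for 2 days at 37C; corrected splicing was scored as total peak GFP intensity per well (488 nm excitation, 500-520 nm emission).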

Assay [12] can be described thus: Confirmation and Secondary Assay for Modulators of Hemoglobin Beta Chain Splicing at IVS2 705 locus (AID 930).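 Note: HeLa cells stably expressing the EGFP-705 splicing reporter; GFP fluorescence per well restored by corrected splicing of the IVS2-705 intron in EGFP; % of control where 0% means no effect.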 Put shortly:
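HeLa EGFP-705 reporter; 500 cells/well, o/n 37C 5% CO2; cpd 2 d; 488 ex/500-520 em laser scan; total peak GFP intensity/well. Ref: 500 nM […] antisense PNA.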

A short description of assay [13]: qHTS Assay for Lipid Storage Modulators (AID 1519; calls by dose curve). To be noted: Drosophila S3 cells, BODIPY lipid droplet/cell ratio, laser cytometry, cells loaded with oleic acid; for activity change, negative = inhibition: at 57.5 µM (top of the series). Put shortly:
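Cells seeded at 5,000 per well were treated with compounds over a concentration series and loaded with oleic acid (400 uM, as added). Lipid droplet fluorescence (488 nm excitation, 500-530 nm channel) was read by laser-scanning cytometry and normalized to 20 uM Triacsin C.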

Assay [14] is described as follows: Primary qHTS for small molecule stabilizers of the endoplasmic reticulum resident proteome: Secreted ER Calcium Modulated Protein (SERCaMP) assay (AID 1508630). Note: % is set by controls: 0 for no effect and ±100 for the full control effect. The gist of the method: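 The SH-SY5Y reporter protocol was run at 3 concentrations up to 38.3 uM (primary) or 11 concentrations (follow-up): 16 h compound, 100 nM thapsigargin for 4 h, then extracellular luciferase luminescence.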

Assay [15] addresses Lysosomal acid glucosylceramidase (Homo sapiens) (UniProt P04062). Description: Glucocerebrosidase-p2 (AID 348; in the data active = potency below about 10 µM; note: potency is the fitted concentration of half-maximal effect). The following applies: purified GBA, blue fluorogenic substrate, 40 min. The gist of the method: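 Normal human glucocerebrosidase (0.2 nM) with blue fluorogenic substrate (80 uM final) in citrate/phosphate pH 5.9 with 10mM sodium taurocholate, 0.01% tween-20; 40 min RT, NaOH/glycine stop; fluorescence Ex 365/Em 440; AC50 from a titration from 0.6 nM upwards.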

Assay [16] has as its target Dual specificity protein kinase CLK4 (Homo sapiens) (UniProt Q9HAZ1). The assay can be described thus: qHTS Assay for Inhibitors of CDC-like Kinase 4 (Kinase-Glo Assay) (AID 1770). Note: nearly all actives have a fitted effect of over 65% in size. Note: potency is the fitted concentration of half-maximal effect. Put shortly: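 Luminescent ATP-depletion read-out (Kinase-Glo) after 4.5 h room-temperature reaction of Clk4 (25 nM final) with RS peptide (100 uM) and ATP (1 uM), pH 7.5 Tris buffer with MgCl2 and DTT.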

Assay [17] shares this target. The assay can be described thus: qHTS Assay for Inhibitors of CDC-like Kinase 4 (ADP-Glo Assay) (AID 1771). Note: nearly all actives have a fitted effect of over 70% in size. Note: potency is the fitted concentration of half-maximal effect. The gist of the method: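 ADP production was read by ADP-Glo luminescence after residual ATP depletion, following 1 h room-temperature reaction of 25 nM Clk4, 1 uM ATP and 100 uM RS peptide with MgCl2, EGTA, DTT and Triton X-100.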
The target is the same in assay [18]. Description: qHTS Assay for Inhibitors of CDC-like Kinase 4 (ADP-FP Assay) (AID 1795).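 Note: recombinant human CLK4 phosphorylating RS repeat peptide at 1 µM ATP; % is set by controls: 0 for no effect and ±100 for the full control effect; nearly all actives have a fitted effect of over 60% in size.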 The gist of the method:
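Kinase activity was measured as ADP production using Transcreener orange tracer (4 nM) and ADP antibody (1 ug/mL) fluorescence polarization, with ADP calculated from a calibration curve. The 1 h reaction contained 6.25 nM Clk4, 1 uM ATP and 100 uM RS peptide at pH 7.5 with Mg2+.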

Assay [19] concerns the target Ubiquitin carboxyl-terminal hydrolase 1 (Homo sapiens) (UniProt O94782). The assay can be described thus: Inhibitors of USP1/UAF1: Pilot qHTS (AID 504865).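 Note: rhodamine fluorescence freed from ubiquitin-rhodamine substrate followed over time; top concentration of the series differs between compounds; % is set by controls: 0 for no effect and ±100 for the full control effect; nearly all actives have a fitted effect of over 35% in size.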 The gist of the method: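 Deubiquitinase activity followed as kinetic rhodamine fluorescence release from 150 nM Ub-Rho. 1 nM USP1/UAF1 with compound, after 15 min room-temperature preincubation, in HEPES pH 7.8 buffer containing TCEP, EDTA, BSA and Tween-20.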

Assay [20] is described as follows: qHTS Assay for Identification of Small Molecule Agonists for Hypoxia Response Element Signaling Pathway (AID 914; active = well fitted activation curve with a large enough effect in the signal ratio, with a control signal flat, not every such curve was filed as active; the % refers to the signal ratio; note: potency is the fitted concentration of half-maximal effect). To be noted: ME-180 (cervical carcinoma) HRE-bla reporter, beta-lactamase ratio, CoCl2, 17 h; activation: stronger effect = higher value. The gist of the method:
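Read-out: CCF4 FRET ratio of 460nm to 530nm emission (excitation 405nm) after 2.5 hours at room temperature, taken from HRE-bla ME-180 cells that had been exposed to compound and EC50 CoCl2 for 17 hours.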

In assay [21] the target is Cytochrome P450 2C19 (Homo sapiens) (UniProt P33261). Description: qHTS Assay for Inhibitors and Substrates of Cytochrome P450 2C19 (AID 899). Note: % is set by controls: 0 for no effect and ±100 for the full control effect; nearly all actives have a fitted effect of over 60% in size. The gist of the method:
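In 50mM KPO4, the reaction held 5nM enzyme and KM-level (10uM) Luciferin-H EGE; it ran 60 min at 37C after NADPH regeneration and a 10 min compound preincubation. Luminescence values were scaled to 57uM ketoconazole as complete inhibition.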

The mark [22] stands for this setting: measured here: cell count channel max response.
The mark [23] stands for this setting: measured here: lipid channel max response.

Chain of Glucocorticoid receptor (Homo sapiens) (P04150 whole entry, looked up, the tested form may be a part): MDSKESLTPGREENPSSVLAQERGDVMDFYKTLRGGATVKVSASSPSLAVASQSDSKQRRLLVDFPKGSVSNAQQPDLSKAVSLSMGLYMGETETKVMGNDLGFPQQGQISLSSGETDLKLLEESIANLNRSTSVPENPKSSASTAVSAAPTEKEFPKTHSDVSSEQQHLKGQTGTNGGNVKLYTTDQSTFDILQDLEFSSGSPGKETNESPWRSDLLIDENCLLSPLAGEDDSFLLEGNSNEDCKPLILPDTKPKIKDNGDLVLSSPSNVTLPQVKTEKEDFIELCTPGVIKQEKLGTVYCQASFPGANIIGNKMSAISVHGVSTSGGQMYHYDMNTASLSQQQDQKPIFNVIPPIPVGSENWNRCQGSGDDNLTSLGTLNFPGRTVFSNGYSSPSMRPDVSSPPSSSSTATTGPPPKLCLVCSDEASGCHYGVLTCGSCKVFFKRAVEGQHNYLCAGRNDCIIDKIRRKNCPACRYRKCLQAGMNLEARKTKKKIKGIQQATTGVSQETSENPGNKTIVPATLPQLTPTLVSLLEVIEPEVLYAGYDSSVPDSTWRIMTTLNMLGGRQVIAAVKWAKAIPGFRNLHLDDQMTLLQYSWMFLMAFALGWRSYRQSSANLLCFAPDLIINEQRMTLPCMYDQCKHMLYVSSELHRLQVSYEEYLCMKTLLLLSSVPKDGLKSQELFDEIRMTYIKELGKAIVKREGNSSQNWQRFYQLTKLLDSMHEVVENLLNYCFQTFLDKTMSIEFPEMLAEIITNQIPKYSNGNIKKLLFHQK
Chain of Ubiquitin carboxyl-terminal hydrolase 1 (Homo sapiens) (O94782 whole entry, looked up): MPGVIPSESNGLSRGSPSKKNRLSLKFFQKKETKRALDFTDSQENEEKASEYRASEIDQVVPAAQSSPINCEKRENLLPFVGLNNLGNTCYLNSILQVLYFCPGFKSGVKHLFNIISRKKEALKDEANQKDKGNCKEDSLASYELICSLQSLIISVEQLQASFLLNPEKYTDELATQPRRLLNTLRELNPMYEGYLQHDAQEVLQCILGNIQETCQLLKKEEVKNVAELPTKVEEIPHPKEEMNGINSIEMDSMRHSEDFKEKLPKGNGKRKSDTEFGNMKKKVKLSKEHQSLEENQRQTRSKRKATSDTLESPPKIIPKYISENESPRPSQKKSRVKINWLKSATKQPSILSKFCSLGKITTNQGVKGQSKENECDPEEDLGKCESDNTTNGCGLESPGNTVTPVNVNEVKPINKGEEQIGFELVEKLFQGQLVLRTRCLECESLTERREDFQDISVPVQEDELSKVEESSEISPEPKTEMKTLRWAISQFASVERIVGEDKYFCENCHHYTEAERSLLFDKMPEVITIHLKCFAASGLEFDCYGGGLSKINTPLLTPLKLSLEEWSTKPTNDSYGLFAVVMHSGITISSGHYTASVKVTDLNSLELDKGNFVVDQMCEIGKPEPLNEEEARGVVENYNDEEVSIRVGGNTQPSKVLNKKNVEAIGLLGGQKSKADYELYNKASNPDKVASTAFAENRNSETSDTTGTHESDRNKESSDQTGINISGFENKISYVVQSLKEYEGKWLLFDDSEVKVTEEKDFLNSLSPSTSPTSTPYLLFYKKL
Chain of 3',5'-cyclic-AMP phosphodiesterase 4B (Homo sapiens) (Q07343 whole entry, looked up): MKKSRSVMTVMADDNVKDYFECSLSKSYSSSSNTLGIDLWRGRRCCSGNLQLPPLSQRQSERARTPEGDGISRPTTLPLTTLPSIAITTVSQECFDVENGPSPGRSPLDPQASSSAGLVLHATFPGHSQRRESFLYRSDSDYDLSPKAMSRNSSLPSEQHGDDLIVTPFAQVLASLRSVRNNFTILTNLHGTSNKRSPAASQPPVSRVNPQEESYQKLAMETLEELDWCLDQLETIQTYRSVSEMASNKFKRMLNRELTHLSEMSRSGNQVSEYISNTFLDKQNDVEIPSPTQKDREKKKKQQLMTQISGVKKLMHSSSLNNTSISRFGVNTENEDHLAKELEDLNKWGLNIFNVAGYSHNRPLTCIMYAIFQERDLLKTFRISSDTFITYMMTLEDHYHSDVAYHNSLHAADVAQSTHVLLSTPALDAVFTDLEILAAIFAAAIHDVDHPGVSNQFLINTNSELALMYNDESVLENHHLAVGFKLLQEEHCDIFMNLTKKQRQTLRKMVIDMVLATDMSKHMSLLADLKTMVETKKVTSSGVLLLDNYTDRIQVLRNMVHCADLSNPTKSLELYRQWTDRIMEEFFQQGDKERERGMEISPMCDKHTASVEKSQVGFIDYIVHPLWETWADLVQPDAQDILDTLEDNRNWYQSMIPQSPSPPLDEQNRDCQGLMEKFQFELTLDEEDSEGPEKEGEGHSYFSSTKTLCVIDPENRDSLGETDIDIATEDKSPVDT
Chain of Dual specificity protein kinase CLK4 (Homo sapiens) (Q9HAZ1 whole entry, looked up): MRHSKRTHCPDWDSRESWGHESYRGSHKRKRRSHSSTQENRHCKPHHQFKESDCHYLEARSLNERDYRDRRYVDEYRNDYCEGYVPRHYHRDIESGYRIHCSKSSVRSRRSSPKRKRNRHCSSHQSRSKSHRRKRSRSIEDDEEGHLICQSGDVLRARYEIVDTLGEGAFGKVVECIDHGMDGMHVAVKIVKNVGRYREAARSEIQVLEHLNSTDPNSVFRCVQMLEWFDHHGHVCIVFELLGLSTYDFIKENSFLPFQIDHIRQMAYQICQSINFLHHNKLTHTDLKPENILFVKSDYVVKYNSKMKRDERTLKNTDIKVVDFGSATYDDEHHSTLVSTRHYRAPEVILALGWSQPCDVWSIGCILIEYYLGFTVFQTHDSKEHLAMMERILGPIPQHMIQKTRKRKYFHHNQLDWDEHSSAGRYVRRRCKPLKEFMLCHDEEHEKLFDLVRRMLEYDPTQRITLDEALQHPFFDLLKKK
Chain of Cytochrome P450 1A2 (Homo sapiens) (P05177 whole entry, looked up): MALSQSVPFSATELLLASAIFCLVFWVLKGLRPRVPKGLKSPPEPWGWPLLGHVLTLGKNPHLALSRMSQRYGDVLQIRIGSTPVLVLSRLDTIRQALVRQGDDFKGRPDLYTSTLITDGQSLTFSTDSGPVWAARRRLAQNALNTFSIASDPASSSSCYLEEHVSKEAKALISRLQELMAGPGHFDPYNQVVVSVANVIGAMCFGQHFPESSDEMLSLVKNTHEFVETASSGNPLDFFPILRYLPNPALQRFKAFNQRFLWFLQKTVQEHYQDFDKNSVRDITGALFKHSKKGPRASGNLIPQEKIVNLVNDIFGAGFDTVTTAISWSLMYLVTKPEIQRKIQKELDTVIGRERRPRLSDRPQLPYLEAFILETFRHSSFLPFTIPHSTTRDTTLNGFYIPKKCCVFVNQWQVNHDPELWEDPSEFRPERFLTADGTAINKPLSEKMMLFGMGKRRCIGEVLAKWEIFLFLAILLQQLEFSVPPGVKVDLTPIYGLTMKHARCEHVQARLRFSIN
Chain of Cytochrome P450 3A4 (Homo sapiens) (P08684 whole entry, looked up): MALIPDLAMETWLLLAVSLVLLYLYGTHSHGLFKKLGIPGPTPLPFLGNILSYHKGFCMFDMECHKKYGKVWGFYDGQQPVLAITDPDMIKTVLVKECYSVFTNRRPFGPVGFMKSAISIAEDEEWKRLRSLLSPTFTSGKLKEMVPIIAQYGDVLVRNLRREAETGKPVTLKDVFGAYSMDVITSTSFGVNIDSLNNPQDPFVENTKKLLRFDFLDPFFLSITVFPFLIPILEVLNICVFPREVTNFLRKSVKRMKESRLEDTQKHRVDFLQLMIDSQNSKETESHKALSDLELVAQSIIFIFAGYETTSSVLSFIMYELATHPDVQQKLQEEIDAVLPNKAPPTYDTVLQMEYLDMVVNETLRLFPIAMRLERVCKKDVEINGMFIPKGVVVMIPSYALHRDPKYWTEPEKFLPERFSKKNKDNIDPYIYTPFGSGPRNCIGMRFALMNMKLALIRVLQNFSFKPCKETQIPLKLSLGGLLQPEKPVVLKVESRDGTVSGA
Chain of Lysosomal acid glucosylceramidase (Homo sapiens) (P04062 whole entry, looked up): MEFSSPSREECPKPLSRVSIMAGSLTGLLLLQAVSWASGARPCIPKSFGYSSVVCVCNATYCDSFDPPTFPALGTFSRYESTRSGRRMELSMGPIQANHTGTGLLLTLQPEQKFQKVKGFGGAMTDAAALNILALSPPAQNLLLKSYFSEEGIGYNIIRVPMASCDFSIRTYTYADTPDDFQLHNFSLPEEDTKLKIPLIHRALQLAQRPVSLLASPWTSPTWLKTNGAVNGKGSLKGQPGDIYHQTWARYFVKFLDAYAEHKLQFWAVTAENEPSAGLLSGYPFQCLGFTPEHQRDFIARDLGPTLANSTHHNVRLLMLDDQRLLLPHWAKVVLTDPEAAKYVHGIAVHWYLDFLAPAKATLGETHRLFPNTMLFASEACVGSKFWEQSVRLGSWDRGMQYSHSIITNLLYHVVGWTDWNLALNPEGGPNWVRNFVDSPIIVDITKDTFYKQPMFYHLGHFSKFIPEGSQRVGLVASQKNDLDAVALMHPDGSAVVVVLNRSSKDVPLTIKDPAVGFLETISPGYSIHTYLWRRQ
Chain of Cytochrome P450 2C19 (Homo sapiens) (P33261 whole entry, looked up): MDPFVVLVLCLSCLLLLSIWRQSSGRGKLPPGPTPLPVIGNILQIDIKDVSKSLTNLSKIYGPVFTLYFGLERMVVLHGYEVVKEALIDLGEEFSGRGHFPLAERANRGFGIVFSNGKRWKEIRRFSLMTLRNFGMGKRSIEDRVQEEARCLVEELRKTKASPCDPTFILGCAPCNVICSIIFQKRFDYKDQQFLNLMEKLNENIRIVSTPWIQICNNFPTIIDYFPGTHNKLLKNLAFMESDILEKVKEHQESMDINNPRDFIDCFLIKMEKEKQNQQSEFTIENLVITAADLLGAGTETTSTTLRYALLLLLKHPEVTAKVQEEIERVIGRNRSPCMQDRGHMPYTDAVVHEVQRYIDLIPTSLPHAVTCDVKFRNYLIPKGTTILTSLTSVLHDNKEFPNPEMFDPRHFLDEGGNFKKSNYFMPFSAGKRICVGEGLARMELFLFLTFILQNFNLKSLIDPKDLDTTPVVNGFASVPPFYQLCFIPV

Turning to `Cc1noc(C)c1-c1nccc(NCc2cccnc2)n1`, the activity change, negative = inhibition in assay [1] is 7.38% (inactive); in [3] it was -9.01% (inactive); in [13], 4.68% (inactive). The Potency in assay [2] was 0.158 µM (active); in assay [5], > 46 µM (inactive); in assay [6] it was > 46 µM (inactive); in assay [9], 3.98 µM (active). Moreover, in [4], the activity, negative = inhibition was 10.1% (inactive). Further, the result in assay [7], in assay [11] and in assay [12] was inactive. For the same molecule, the Potency entry in assay [8], in assay [10] and in [14] was “inactive” in each case. Moreover, the max response in [13] (setting [22]) came to 14.6%; in assay [13] (setting [23]), 21.8%.

With `Cc1cnc(CNc2ncncc2-c2cccnc2)cn1`, the Potency in assay [15] was > 11.4 µM (inactive); in [5], > 46 µM (inactive); in assay [6], > 46 µM (inactive). Moreover, the results for the activity change, negative = inhibition in [1], in assay [3] and in assay [13] were 12.8% (inactive), -0.272% (inactive) and 5.94% (inactive), respectively. In addition, the activity, negative = inhibition in [4] is 0.806% (inactive). In addition, the molecule was called inactive in assay [7]. In addition, the Potency result in [8], in assay [16], in assay [17], in assay [18] and in assay [19] was “inactive” each time. The max response in assay [13] (setting [22]) stood at 29.4%; in assay [13] (setting [23]) it was 33.4%.

`CCNc1ncc2nc(-c3cccs3)c(=O)n(C)c2n1`: the Potency is 1.58 µM (active) in [2], > 9.22 µM (inactive) in assay [5], > 46 µM (inactive) in [6] and 3.16 µM (active) in assay [20]. The molecule was called inactive in [7]. Further, the Potency result in assay [8], in assay [10], in assay [16], in [17], in assay [18] and in assay [19] was “inactive” throughout. In addition, the activity change, negative = inhibition in assay [13] was -12.5% (inactive). Also, the max response in assay [13] (setting [22]) was 3.66%; in assay [13] (setting [23]), -11.1%.

On to `Clc1ccccc1-c1ccc2ncnc(N3CCNCC3)c2c1`, for which the Potency was > 11.4 µM (inactive) in [15]; 2 µM (active) in assay [2]; > 46 µM (inactive) in assay [5]; > 46 µM (inactive) in [6]; 15.8 µM (active) in assay [16]; 28.2 µM (active) in assay [17]. In addition, the activity change, negative = inhibition is 19.1% (inactive) in assay [1] and -4.54% (inactive) in assay [3]. For the same molecule, the activity, negative = inhibition in assay [4] was 5.5% (inactive). Besides, the result in [7] was inactive. Also, the Potency entry in assay [8], in [19] and in assay [14] was “inactive” throughout.

Turning to `N#Cc1cccc(NC(=O)N2CC[C@@]3(CCCN(C(=O)c4ccncc4)C3)C2)c1`, the activity change, negative = inhibition in assay [1] is -19.8% (inactive); in assay [3], 1.61% (inactive); in assay [13], 1.67% (inactive). For the same molecule, the Potency entry in assay [2], in assay [8], in [10] and in assay [14] was “inactive” each time. The activity, negative = inhibition in assay [4] is 4.09% (inactive). Moreover, the Potency in assay [6] was > 46 µM (inactive). Moreover, in [7], the outcome was inactive. Moreover, the max response in [13] (setting [22]) was 17.2%; in assay [13] (setting [23]), 21.1%.

For `Cc1cccc(CNc2ncnc3ccc(-c4cccc(C#N)c4)cc23)c1`, the activity change, negative = inhibition in assay [1] was -19.4% (inactive); in assay [3] it was -25.8% (inactive). Moreover, the Potency in assay [2] is 0.631 µM (active); in assay [6] it was > 46 µM (inactive). Besides, the activity, negative = inhibition in assay [4] was -6.66% (inactive). Also, the result in [7], in [11] and in [12] was inactive. Moreover, the Potency entry in assay [14] was “inactive”.

On to `CC(=O)N1CCC2(CC1)CN(c1ccccc1)C2`, for which the values for the activity change, negative = inhibition in assay [1], in assay [3] and in assay [13] were 10.4% (inactive), 3.05% (inactive) and 6.65% (inactive), respectively. The Potency result in [2], in [8], in assay [21] and in assay [14] was “inactive” each time. Also, the activity, negative = inhibition in assay [4] was 10.3% (inactive). Also, the Potency in [6] is > 46 µM (inactive). In assay [7], the outcome was inactive. In addition, the max response in assay [13] (setting [22]) stood at 16.4%; in [13] (setting [23]) it was 26.6%.
